Inconclusive results are not listed. Calls of active or inactive are those of the source. Calls come from the whole dose curve; as a rule, active = well fitted cell-killing curve with a large enough effect; inconclusive = small, poorly fitted or top-dose-only effect, or effect the other way; inactive = no such curve, though single readings can be large or run the other way.
Test: Quantitative High-Throughput drug screen in 47 multiple myeloma cell lines against the NCATS MIPE library collection: KMS34_JCRB cell viability assay (AID 1918985); note: nearly all actives have a fitted effect of over 40% in size
Details: KMS34 myeloma viability, CellTiter-Glo ATP luminescence, 48 h; series mostly up to 45.8 µM
From the text: PI: Beverly A. Mock Ph.D.
Laboratory of Cancer Biology and Genetics,
Center for Cancer Research, National Cancer Institute,
National Institute of Health, Bethesda, Maryland
Drug resistance and disease progression are common in multiple myeloma (MM) patients, underscoring the need for new therapeutic combinations. […] We hypothesized that effective combinations would reduce MYC expression and enhance p16 activity. […] These preclinical data identify potentially useful drug combinations for evaluation in drug-resistant MM and reveal potential mechanisms of combined drug sensitivity.
Described herein is the primary MIPE qHTS used to cherrypick compounds. Validated compounds were then further tested for potential synergistic activiy.
[1] Peat TJ, Gaikwad SM, Dubois W, Gyabaah-Kessie N, Zhang S, Gorjifard S, Phyo Z, Andres M, Hughitt VK, Simpson RM, Miller MA, Girvin AT, Taylor A, Williams D, D'Antonio N, Zhang Y, Rajagopalan A, Flietner E, Wilson K, Zhang X, Shinn P, Klumpp-Thomas C, McKnight C, Itkin Z, Chen L, Kazandijian D, Zhang J, Michalowski AM, Simmons JK, Keats J, Thomas CJ, Mock BA. Drug combinations identified by high-throughput screening promote cell cycle transition and upregulate Smad pathways in myeloma. Cancer Lett. 2023 Aug 1;568:216284. doi: 10.1016/j.canlet.2023.216284. Epub 2023 Jun 24. PMID: 37356470; PMCID: PMC10408729.
SEQUENCE No. (e.g., 1, 2, 3, etc.); […] (e.g., Cells, Incubation, Reagent, etc.); VALUE and DESCRIPTION.
1; Cells; 5 uL; white, solid bottom 1536-well Greiner assay plate.
2; Compounds; 23 nL; Kalypsis pin tool (Wako USA) equipped with a 1536-well pin head to transfer to the assay plates.
3; Incubation; 48 hours; 37C incubation.
4; Reagent;5uL; CellTiter Glo (Promega).
5; Detector; 425V; Luminescence; Viewlux PerkinElmer.
NOTES (numbers refer to Sequence numbers above)
1. The cell-based screening methods employed in this study were like those previously published. Briefly, the corresponding myeloma cell lines were screened in 1,536-well plates with 500 cells, 5-uL per well for inhibition of cell viability (assessed by measuring ATP levels with CellTiterGlo).
2. NCATS MIPE 4.0 library of approved and investigational drugs were added using the Kalypsis pin tool. Wells treated with DMSO only for 100% viability and media only for 0% viability were used as controls.
3. The assay plates were covered and incubated for 48 hours in a 37C, 5% CO2 incubator with controlled humidity.
4. After 48 hours, CellTilter-GloTM luminescent substrate mix (Promega) reagent was added to the assay plate and plates we incubated for 5 min at room temperature.
5. Signal was measured as median relative luminescence units on a ViewLux (PerkinElmer) multiplate reader.
[1] Heske CM, Davis MI, Baumgart JT, Wilson K, Gormally MV, Chen L, Zhang X, Ceribelli M, Duveau DY, Guha R, Ferrer M, Arnaldez FI, Ji J, Tran HL, Zhang Y, Mendoza A, Helman LJ, Thomas CJ. Matrix Screen Identifies Synergistic Combination of PARP Inhibitors and Nicotinamide Phosphoribosyltransferase (NAMPT) Inhibitors in Ewing Sarcoma. Clin Cancer Res. 2017 Dec 1;23(23):7301-7311. doi: 10.1158/1078-0432.CCR-17-1121. Epub 2017 Sep 12. PMID: 28899971; PMCID: PMC6636827.
For `O=C(c1ccc(Nc2nccc(-c3cc4ccccc4s3)n2)cc1)N1CCC(N2CCCC2)CC1`, the Potency was 11.8 µM (active).
With `Cn1c2ccccc2c2c3c(c4c5ccccc5n(CCC#N)c4c21)CNC3=O` the Potency was 3.72 µM (active).
For `CC(C)c1ccc(Cn2ccc3c4c(N)nc(NC5CC5)nc4ccc32)cc1`, the Potency was 3.32 µM (active).
For `CCCCOc1c(C(=O)c2c(F)cc(C)cc2F)cnc2n[nH]cc12`, the Potency was 2.35 µM (active).
In the case of `CNC(=O)c1cc(Oc2ccc(NC(=O)Nc3cc(C(C)(C)C)nn3-c3ccc4ncccc4c3)c(F)c2)ccn1`, the Potency is reported as 7.43 µM (active).
For `CCOC(=O)C1=C(C)NC2=C(C(=O)CC(C)(C)C2)C1c1ccc(-c2ccccc2)cc1` (stereo not given), the Potency was 18.7 µM (active).
With `COc1ccc(C=Cc2cc(OC)c(OC)c(OC)c2)cc1O` the Potency was “inactive”.
For `O=C(O)c1ccc2c(c1)nc(Nc1cccc(Cl)c1)c1ccncc12`, the Potency was 10.5 µM (active).
In the case of `Nc1nc(Nc2ccc(S(N)(=O)=O)cc2)nn1C(=O)c1c(F)cccc1F`, the Potency is reported as 8.33 µM (active).
For `COc1cc(-c2nn(C3CCC(N4CCN(C(C)=O)CC4)CC3)c3ncnc(N)c23)ccc1NC(=O)c1cc2ccccc2n1C` (stereo not given), the Potency was 6.62 µM (active).
With `Cc1cc(Nc2cc(N3CCN(C)CC3)nc(C=Cc3ccccc3)n2)n[nH]1` the Potency was 5.4 µM (active).
In the case of `Cc1cc(C(=O)N2CCN(c3cccc(Cl)c3)CC2)n(-c2ccccc2)n1`, the Potency is reported as 1.05 µM (active).
For `CC(=O)OCCN1C(=O)c2c(C)nc3ccc(S(=O)(=O)N4CCOCC4)cc3c2C1=O`, the Potency was “inactive”.
In the case of `Cn1cc(-c2[nH]c3cc(NC(=O)[C@H](N)C4CCCCC4)cc4c3c2C=NNC4=O)cn1`, the Potency is reported as 4.69 µM (active).
With `C[C@@H](Oc1cc(-c2cnn(C3CCNCC3)c2)cnc1N)c1c(Cl)ccc(F)c1Cl` the Potency was 11.8 µM (active).
For `Nc1ccccc1NC(=O)c1ccc(CNC(=O)OCc2cccnc2)cc1`, the Potency was 0.935 µM (active).
In the case of `Cc1ccc(S(=O)(=O)Nc2cc(Cl)ccc2C(=O)Nc2nc(-c3ccccc3)cs2)cc1`, the Potency is reported as 20.9 µM (active).
For `CNC(=O)c1ccc(-c2cnc3ncc(Cc4ccc5ncccc5c4)n3n2)cc1F`, the Potency was “inactive”.
With `O=c1[nH]nc(Sc2ncc([N+](=O)[O-])s2)n1-c1ccc2c(c1)OCCO2` the Potency was 2.09 µM (active).
In the case of `CN1CC[C@@H](c2c(O)cc(O)c3c(=O)cc(-c4ccccc4Cl)oc23)[C@@H](O)C1`, the Potency is reported as 0.0743 µM (active).
With `CNc1nccc(-c2cccnc2Oc2cc(C(=O)Nc3cccc(C(F)(F)F)c3)ccc2C)n1` the Potency was 14.8 µM (active).
In the case of `O=C(CCCCCCC(=O)Nc1ccc([C@H]2O[C@@H](CSc3nc(-c4ccccc4)c(-c4ccccc4)o3)C[C@@H](c3ccc(CO)cc3)O2)cc1)NO`, the Potency is reported as 6.62 µM (active).
With `CC(C)(O)c1cc2nc(-c3cnc(N)nc3)nc(N3CCOCC3)c2s1` the Potency was 0.0372 µM (active).
In the case of `COC(=O)Nc1nc2ccc(C(=O)c3ccc(F)cc3)cc2[nH]1`, the Potency is reported as 0.935 µM (active).
With `CC(C)C[C@H](NC(=O)CNC(=O)c1cc(Cl)ccc1Cl)B(O)O` the Potency was 0.059 µM (active).
In the case of `COc1c(OCCCN2CCOCC2)ccc2c3n(c(=NC(=O)c4cnc(N)nc4)nc12)CCN3`, the Potency is reported as 0.257 µM (active).
With `Cc1cnc(Nc2ccc(F)cc2Cl)nc1-c1c[nH]c(C(=O)N[C@H](CO)c2cccc(Cl)c2)c1` the Potency was 23.5 µM (active).
In the case of `Nc1ncnc2c1c(-c1cnc3[nH]ccc3c1)nn2C1CCCC1`, the Potency is reported as 1.87 µM (active).
In the case of `CN(C)Cc1c(C(=O)NCCOc2ccc(C(=O)NO)cc2)oc2ccccc12`, the Potency is reported as 0.526 µM (active).
In the case of `N#Cc1c(O)c2c(-c3ccc(-c4ccccc4O)cc3)csc2[nH]c1=O`, the Potency is reported as “inactive”.
In the case of `COc1ccc2c(OCc3nnc4ccc(-c5ccccc5)nn34)ccnc2c1`, the Potency is reported as “inactive”.
In the case of `CC(=O)Nc1sc2c(c1-c1nc3ccccc3s1)CNC2`, the Potency is reported as 6.62 µM (active).
In the case of `Cc1[nH]c2ccccc2c1CCNCc1ccc(C=CC(=O)NO)cc1`, the Potency is reported as 0.0526 µM (active).
For `CCC1=C[C@@H]2CN(C1)Cc1c([nH]c3ccccc13)[C@@](C(=O)OC)(c1cc3c(cc1OC)N(C)[C@@H]1[C@@](O)(C(=O)OC)[C@H](OC(C)=O)[C@]4(CC)C=CCN5CC[C@]31[C@@H]54)C2`, the Potency was 0.0166 µM (active).
For `O=C1CCC[C@@H]2[C@H]3CCC[N+]4([O-])CCC[C@@H](CN12)[C@@H]34` (stereo not given in full), the Potency was “inactive”.
For `CC(C)[C@H](C(=O)Nc1ccc(C(=O)NO)cc1)c1ccccc1`, the Potency was 0.264 µM (active).
With `CC(O)C1C(=O)N2C(C(=O)O)=C(SC3CNC(C(=O)N(C)C)C3)C(C)C12` (stereo not given) the Potency was “inactive”.
With `CC1(C)CC(=O)c2c(C(F)(F)F)nn(-c3ccc(C(N)=O)c(NC4CCC(OC(=O)CN)CC4)c3)c2C1` (stereo not given) the Potency was 0.166 µM (active).
With `O=C(NC1CCNCC1)c1[nH]ncc1NC(=O)c1c(Cl)cccc1Cl` the Potency was 0.418 µM (active).
With `CC=CC1=C(C(=O)O)N2C(=O)[C@H](NC(=O)[C@H](N)c3ccc(O)cc3)[C@@H]2SC1` the Potency was “inactive”.
Potency is the fitted concentration of half-maximal effect.
